According to PubChem BioAssay (Tox21):
Values joined by “and” are separate entries in the source; they are usually repeats but may differ in a detail not shown here. Equal values may be shown once. Records with an inconclusive call do not appear. A structure can be active in one record and inactive in another. Active and inactive are the calls of the source. The call rests on the fitted dose curve; in most records, active means well fitted curve in the direction sought with a large enough effect in the repeat runs; inconclusive means weak or mixed curves; inactive means no such curve, though single readings can be large; an effect the other way counts as inactive or inconclusive.

How the values were obtained:
[1] = A CellTox Green Cytotoxicity Assay to monitor cytotoxicity in HEK293 cells - 32 hour (AID 1224881); further: nearly all actives have a fitted effect of over 40% in size; further: potency means the concentration at half of the fitted maximal effect
Method in brief: (§1)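 HEK293 cells, 600/well, were preincubated 5 hours and then exposed to compounds at 37 C for up to 40 hours. A cell-impermeant cyanine dye staining dead-cell DNA was read by fluorescence at 0, 8, 16, 24, 32 and 40 h time points.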

[2] = A CellTox Green Cytotoxicity Assay to monitor cytotoxicity in HepG2 cells - 0 hour (AID 1224882); further: nearly all actives have a fitted effect of over 35% in size
Method in brief: (§2)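 HepG2 cells, 600/well, preincubated 5 h with CellTox Green dye, then exposed to Tox21 compounds in DMSO at 37 C for up to 40 h. Dead-cell DNA fluorescence read at the indicated time point.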

[3] = A CellTox Green Cytotoxicity Assay to monitor cytotoxicity in HepG2 cells - 32 hour (AID 1224883); further: nearly all actives have a fitted effect of over 50% in size; further: potency means the concentration at half of the fitted maximal effect
Method in brief: as §2

[4] = A CellTox Green Cytotoxicity Assay to monitor cytotoxicity in HEK293 cells - 8 hour (AID 1224884); further: nearly all actives have a fitted effect of over 35% in size; further: potency means the concentration at half of the fitted maximal effect
Method in brief: as §1

[5] = qHTS RealTime-Glo MT Cell Viability Assay in HepG2 cells - 16 hour (AID 1224885); further: nearly all actives have a fitted effect of over 50% in size; further: potency means the concentration at half of the fitted maximal effect
Method in brief: (§3)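 HepG2 cells (600/well) were dispensed with RealTime-Glo reagents, incubated 5 h at 37 °C, then treated with compounds in DMSO for up to 40 h. Nonlytic NanoLuc luminescence reflecting viable cells was read at each stated time point.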

[6] = qHTS RealTime-Glo MT Cell Viability Assay in HEK293 cells - 24 hour (AID 1224886); further: nearly all actives have a fitted effect of over 50% in size; further: potency means the concentration at half of the fitted maximal effect; on activity change, negative = cytotoxicity: top concentration of the series differs between compounds
Method in brief: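 HEK293 cells seeded with NanoLuc/prosubstrate reagent, rested 5 h at 37 C, then dosed and kept at 37 C up to 40 h. Nonlytic real-time luminescence from viable cells read at 0, 8, 16, 24, 32 and 40 h.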

[7] = A CellTox Green Cytotoxicity Assay to monitor cytotoxicity in HEK293 cells - 16 hour (AID 1224888); further: nearly all actives have a fitted effect of over 35% in size; further: potency means the concentration at half of the fitted maximal effect
Method in brief: as §1

[8] = qHTS RealTime-Glo MT Cell Viability Assay in HepG2 cells - 0 hour (AID 1224889); further: nearly all actives have a fitted effect of over 50% in size
Method in brief: as §3

[9] = A CellTox Green Cytotoxicity Assay to monitor cytotoxicity in HepG2 cells - 8 hour (AID 1224890); further: nearly all actives have a fitted effect of over 45% in size; further: potency means the concentration at half of the fitted maximal effect
Method in brief: as §2

[10] = qHTS RealTime-Glo MT Cell Viability Assay in HEK293 cells - 8 hour (AID 1224887); further: nearly all actives have a fitted effect of over 50% in size; further: potency means the concentration at half of the fitted maximal effect; on activity change, negative = cytotoxicity: top concentration of the series differs between compounds
Method in brief: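 600 cells/well were plated with the nonlytic NanoLuc/prosubstrate reagent, pre-incubated 5 h, then given 23 nL of compound in DMSO. Incubation at 37 C for 40 h, with luminescence from viable-cell-reduced substrate read repeatedly from 0 h.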
On the % scale 0 is the no-effect control and ±100 the full control effect.

C[Si](Cn1cncn1)(c1ccc(F)cc1)c1ccc(F)cc1
inactive and 54.9 µM (active): Potency [1]
inactive: Potency [2] | Potency [4] | Potency [5] | Potency [7] | outcome [8] | Potency [9]
active: Potency [3] 50.6 µM and 49 µM | Potency [6] 25.4 µM and 21.9 µM

CC(C)[C@@H](C(=O)O[C@@H](C#N)c1cccc(Oc2ccccc2)c1)c1ccc(Cl)cc1
inactive: Potency [1] | Potency [2] | Potency [3] | Potency [4] | Potency [5] | Potency [7] | outcome [8] | Potency [9]

C=CCOC(=O)C(C)(C)OC(=O)c1cc(-n2c(=O)cc(C(F)(F)F)n(C)c2=O)ccc1Cl
active: Potency [6] 19.1 µM
inactive: Potency [1] | Potency [2] | Potency [3] | Potency [4] | Potency [5] | Potency [7] | outcome [8] | Potency [9]

CN[C@@H](C)[C@H](O)c1ccccc1
inactive: Potency [1] | Potency [2] | Potency [3] | Potency [5] | Potency [6] | Potency [10] | Potency [7] | outcome [8] | Potency [9]

C#CC(O)(C=CCl)CC (stereo not given)
inactive: Potency [1] | Potency [2] | Potency [3] | Potency [5] | Potency [6] | Potency [10] | Potency [7] | outcome [8] | Potency [9]

Clc1ccccc1
inactive: Potency [1] | Potency [2] | Potency [3] | Potency [5] | Potency [6] | Potency [10] | Potency [7] | outcome [8] | Potency [9]

O=C(N[C@H]1CN2CCC1CC2)c1ccc2c(c1)OCCO2
inactive: Potency [1] | Potency [2] | Potency [3] | Potency [5] | Potency [6] | Potency [10] | Potency [7] | outcome [8] | Potency [9]

Nc1ccc2c(c1)Cc1ccccc1-2
inactive: Potency [1] | Potency [2] | Potency [3] | Potency [4] | Potency [5] | Potency [10] | Potency [7] | outcome [8] | Potency [9]

Cc1nc2ccccc2c(=O)n1-c1ccccc1Cl
active: Potency [6] 21.4 µM | Potency [10] 24 µM
inactive: Potency [1] | Potency [2] | Potency [3] | Potency [4] | Potency [7] | Potency [9]

CCC1(C2=NCCN2)Cc2ccccc2O1 (stereo not given)
inactive: Potency [1] | Potency [2] | Potency [3] | Potency [5] | Potency [6] | Potency [10] | Potency [7] | outcome [8] | Potency [9]

CCCC1CCCCN1 (stereo not given)
inactive: Potency [1] | Potency [2] | Potency [3] | Potency [5] | Potency [6] | Potency [10] | Potency [7] | outcome [8] | Potency [9]

OCCCl
inactive: Potency [1] | Potency [2] | Potency [3] | Potency [5] | Potency [6] | Potency [10] | Potency [7] | outcome [8] | Potency [9]

Cc1ccccc1
inactive: Potency [1] | Potency [2] | Potency [3] | Potency [5] | Potency [6] | Potency [10] | Potency [7] | outcome [8] | Potency [9]

C=CC(C)(CCC=C(C)C)OC(=O)c1ccccc1N (stereo not given)
inactive: Potency [1] | Potency [2] | Potency [3] | Potency [5] | Potency [6] | Potency [10] | Potency [7] | outcome [8] | Potency [9]

CC(C)(C)OOC(C)(C)CCC(C)(C)OOC(C)(C)C
inactive: Potency [1] | Potency [2] | Potency [3] | Potency [5] | Potency [6] | Potency [10] | Potency [7] | outcome [8] | Potency [9]

CCCCCBr
inactive: Potency [1] | Potency [2] | Potency [3] | Potency [4] | Potency [5] | Potency [7] | outcome [8] | Potency [9]

CCNC(=O)NC(=O)/C(C#N)=N/OC
inactive: Potency [1] | Potency [2] | Potency [3] | Potency [4] | Potency [5] | Potency [6] | Potency [10] | outcome [8] | Potency [9]

CC(C)c1ccc(OP(=O)(Oc2ccc(C(C)C)cc2)Oc2ccc(C(C)C)cc2)cc1
inactive: Potency [1] | Potency [2] | Potency [3] | Potency [5] | Potency [6] | Potency [10] | Potency [7] | outcome [8] | Potency [9]

CCC(C)(C)c1ccc(O)c(C(C)(C)CC)c1
48.5 µM (active) and inactive: Potency [4]
inactive: Potency [2] | outcome [8]
active: Potency [1] 48.5 µM and 13.8 µM | Potency [3] 30.6 µM | Potency [6] 43.2 µM | Potency [10] 24.3 µM

CC(C)OC(=O)Cc1ccccc1
inactive: Potency [1] | Potency [2] | Potency [3] | Potency [5] | Potency [6] | Potency [10] | Potency [7] | outcome [8] | Potency [9]

CCCCCCCCCCCCN=C(N)N
inactive: cytotoxicity increase [1] 11.7% [at 2.72 µM] | cytotoxicity [2] -4.6% [at 2.72 µM] | cytotoxicity increase [3] -4.96% [at 2.72 µM] | cytotoxicity increase [4] 4.34% [at 2.72 µM] | activity change, negative = cytotoxic [5] -5.38% [at 2.72 µM] | activity change, negative = cytotoxicity [8] 5.28% [at 2.72 µM] | cytotoxicity increase [9] -0.515% [at 2.72 µM]

CN(C)C(=O)Nc1cccc(OC(=O)NC(C)(C)C)c1
inactive: Potency [1] | Potency [2] | Potency [3] | Potency [5] | Potency [6] | Potency [10] | Potency [7] | outcome [8] | Potency [9]

C[C@H]1O[C@H](OC2[C@@H](O)[C@@H](O)C(O)[C@H](O)[C@H]2O)[C@@H](N)C[C@@H]1N=C(N)C(=O)O (stereo not given in full)
inactive: Potency [1] | Potency [2] | Potency [3] | Potency [4] | Potency [5] | Potency [6] | Potency [10] | outcome [8] | Potency [9]

CC(C)(C)N(NC(=O)c1ccc(Cl)cc1)C(=O)c1ccccc1
inactive: Potency [1] | Potency [2] | Potency [3] | Potency [4] | Potency [5] | Potency [10] | Potency [7] | outcome [8] | Potency [9]

Nc1cccc2ccccc12
inactive: Potency [1] | Potency [2] | Potency [3] | Potency [4] | Potency [5] | Potency [6] | Potency [10] | outcome [8] | Potency [9]

CC(C)c1ccc(NC(=O)N(C)C)cc1
inactive: Potency [1] | Potency [2] | Potency [3] | Potency [5] | Potency [6] | Potency [10] | Potency [7] | outcome [8] | Potency [9]

CCCN(CCC)c1c([N+](=O)[O-])cc(C(C)C)cc1[N+](=O)[O-]
inactive: Potency [1] | Potency [2] | Potency [3] | Potency [5] | Potency [6] | Potency [10] | Potency [7] | outcome [8] | Potency [9]

O=C=NC1CCCCC1
inactive: Potency [1] | Potency [2] | Potency [3] | Potency [5] | Potency [6] | Potency [10] | Potency [7] | outcome [8] | Potency [9]

COC1CC(=C(c2cccs2)c2cccs2)C[N+](C)(C)C1 (stereo not given)
inactive: Potency [1] | Potency [2] | Potency [3] | Potency [5] | Potency [6] | Potency [10] | Potency [7] | outcome [8] | Potency [9]

Oc1cccc(Cl)c1
inactive: Potency [1] | Potency [2] | Potency [3] | Potency [5] | Potency [6] | Potency [10] | Potency [7] | outcome [8] | Potency [9]

[Cl-].[Cl-].[Hg+2]
inactive and 15.5 µM (active): Potency [4]
active: Potency [1] 21.8 µM and 6.92 µM | Potency [3] 24.4 µM and 3.09 µM | Potency [5] 48.8 µM and 3.89 µM | Potency [10] 43.5 µM and 3.47 µM | Potency [7] 38.7 µM and 11 µM | Potency [9] 48.8 µM and 4.9 µM
inactive: Potency [2]

O=C(O)COc1cc(Cl)c(Cl)cc1Cl
inactive: Potency [1] | Potency [2] | Potency [3] | Potency [5] | Potency [6] | Potency [10] | Potency [7] | outcome [8] | Potency [9]

CCOc1cccc(C2(N3CCN(c4ccccc4)CC3)CCC(C)CC2)c1 (stereo not given)
inactive: Potency [1] | Potency [2] | Potency [3] | Potency [5] | Potency [6] | Potency [10] | Potency [7] | outcome [8] | Potency [9]

CC1(C)[C@H](C(=O)O[C@H](C#N)c2cccc(Oc3ccccc3)c2)[C@@H]1C=C(Br)Br
inactive: Potency [1] | Potency [2] | Potency [3] | Potency [5] | Potency [6] | Potency [10] | Potency [7] | outcome [8] | Potency [9]

O=C(O)c1cc(Cl)ccc1Cl
inactive: Potency [1] | Potency [2] | Potency [3] | Potency [5] | Potency [6] | Potency [10] | Potency [7] | outcome [8] | Potency [9]

O=P(OCC(Br)CBr)(OCC(Br)CBr)OCC(Br)CBr (stereo not given)
active: Potency [6] 27.9 µM | Potency [10] 24.9 µM
inactive: Potency [1] | Potency [2] | Potency [3] | Potency [5] | Potency [7] | outcome [8] | Potency [9]

CCC1(CCC(C)C)C(=O)NC(=O)NC1=O
inactive: Potency [1] | Potency [2] | Potency [3] | Potency [5] | Potency [6] | Potency [10] | outcome [8] | Potency [9]

O=C(O)C(F)(F)C(F)(F)C(F)(F)C(F)(F)C(F)(F)C(F)(F)C(F)(F)C(F)(F)F
inactive: Potency [1] | Potency [2] | Potency [3] | Potency [6] | Potency [10] | Potency [7] | Potency [9]

Clc1ccc2ccccc2c1
inactive: Potency [2] | Potency [3] | Potency [5] | outcome [8] | Potency [9]
active: Potency [1] 50.5 µM

O=S(=O)(c1ccccc1)c1ccccc1
inactive: Potency [1] | Potency [2] | Potency [3] | Potency [5] | Potency [6] | Potency [10] | outcome [8] | Potency [9]

CCc1ccccc1N
inactive: Potency [1] | Potency [2] | Potency [3] | Potency [5] | Potency [6] | Potency [10] | outcome [8] | Potency [9]

CCCC[N+](CCCC)(CCCC)CCCC
inactive: Potency [1] | Potency [2] | Potency [3] | Potency [5] | Potency [10] | outcome [8] | Potency [9]

O=[N+]([O-])c1cc(Cl)c(Cl)cc1Cl
inactive: Potency [2] | Potency [3] | Potency [4] | Potency [5] | Potency [6] | Potency [10] | outcome [8] | Potency [9]

CN1CC[C@]23c4c5ccc(O)c4O[C@H]2[C@@H](O)C=C[C@H]3[C@H]1C5
inactive: Potency [1] | Potency [3] | Potency [4] | Potency [5] | Potency [6] | Potency [10] | Potency [7] | outcome [8] | Potency [9]

O=C(Cl)OCCOCCOC(=O)Cl
inactive: Potency [1] | Potency [2] | Potency [3] | Potency [5] | Potency [6] | Potency [10] | outcome [8] | Potency [9]
